# Whole data set: some 33,000 sequences, median “e-score” near -0.053, cut for the highest 2% near 0.38. The sample as a whole holds a higher share of the highest values than the screen did.
# Target: T1, SIX1 homeodomain (reference allele) (human, UniProt Q15475 108-198)
# T1 sequence: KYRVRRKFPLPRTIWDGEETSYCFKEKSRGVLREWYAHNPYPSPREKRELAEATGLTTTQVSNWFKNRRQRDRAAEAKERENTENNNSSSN
# Experiment: universal protein binding microarray; Universal all-10-mer PBM (8x60K, AMADID 030236), 300 nM GST-tagged protein, Alexa Fluor 488 anti-GST; buffer, salt, pH and temperature not stated (as in Berger); high values mean tight binding
# Conditions: protein: ivt; tags: N-terminal GST; dsDNA, one strand shown
# Summary of the method: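 Duplicate protein binding microarrays (universal 'all 10-mer', 8×60K format) were incubated with GST-tagged homeodomains at 300 nM final concentration. Binding was quantified as 8-mer E-scores with the Universal PBM Analysis Suite.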
row,Sequence,binding signal [E-score]
1,ATCAGATA,0.378 ± 0.0255
2,CAATGATC,0.31 ± 0.0312
3,CCTTGTGA,0.164 ± 0.0725
4,ATCGGATA,0.423 ± 0.00904
5,ATTAACAC,0.258 ± 0.0441
6,ATCCTCAC,0.234 ± 0.0503
7,GTGTTAGA,0.214 ± 0.00425
8,CGCATCGA,0.208 ± 0.103
9,ATTCGATA,0.302 ± 0.0451
10,GTATCGAA,0.43 ± 0.00911
11,GTATTAAC,0.272 ± 0.0619
12,GGACACCA,0.3862 ± 0.00187
13,CGGATACG,0.38745 ± 0.000205
14,GTATGAAC,0.208 ± 0.0436
15,AAATATCA,0.224 ± 0.158
16,ATCCCCTC,0.387 ± 0.0304
17,TACTGACA,0.182 ± 0.0373
18,CTCCTATC,0.2712 ± 0.00126
19,TATCATCA,0.412 ± 0.0218
20,ATCCCATG,0.311 ± 0.0488
21,CCCGGGTC,0.288 ± 0.0806
22,ATATATGA,0.233 ± 0.0893
23,TATCGTGA,0.279 ± 0.00354
24,AGGTATTA,0.385 ± 0.0849
25,CATACGGA,0.178 ± 0.0693

row,Sequence,binding signal [E-score]
1,GATCAATC,0.366 ± 0.0109
2,ACGGATAT,0.4283 ± 0.00251
3,CTTATACC,0.275 ± 0.0521
4,ACCCCCCG,0.168 ± 0.0136
5,GATACGAC,0.382 ± 0.0127
6,CCATATAA,0.155 ± 0.0479
7,ATATGACC,0.189 ± 0.0241
8,GATATACA,0.384 ± 0.0104
9,ACCATGAT,0.269 ± 0.0126
10,AGGTATCC,0.461 ± 0.0111
11,CGTGATCA,0.181 ± 0.00373
12,CGGGATTA,0.263 ± 0.0233
13,AGACCTAT,0.17 ± 0.0148
14,TGGTGACA,0.156 ± 0.0327
15,CGAATCCA,0.1647 ± 0.00129
16,ATCCTGCC,0.175 ± 0.00513
17,CTGTATCC,0.387 ± 0.0293
18,GTATTCCA,0.202 ± 0.0137
19,AGGGTGAT,0.366 ± 0.00952
20,ATCGCTCG,0.199 ± 0.0182
21,CTATCCCA,0.257 ± 0.013
22,CTCAAGGA,0.164 ± 0.0491
23,GATATTAC,0.319 ± 0.0605
24,ATCTGCCA,0.187 ± 0.0302
25,ATACATGA,0.231 ± 0.0327

row,Sequence,binding signal [E-score]
1,GCGTTAGA,0.197 ± 0.00519
2,ATCCCAGC,0.221 ± 0.0257
3,ATAGTACG,0.209 ± 0.0147
4,ATAATATG,0.27 ± 0.0724
5,TCGCGACA,0.193 ± 0.0437
6,ATATCAAT,0.421 ± 0.0559
7,GATCTATA,0.298 ± 0.0183
8,GGTTATAC,0.261 ± 0.0421
9,AACGATAC,0.435 ± 0.0105
10,AGAATGAT,0.216 ± 0.0443
11,CCAATCCG,0.224 ± 0.0167
12,AAGATATC,0.445 ± 0.0468
13,GCGATATA,0.399 ± 0.0347
14,ATACCTCC,0.403 ± 0.0208
15,TAGGGATA,0.41 ± 0.00754
16,GAACGATC,0.236 ± 0.00301
17,ATATGGGA,0.319 ± 0.00531
18,GTACACCA,0.233 ± 0.039
19,GCTTAATA,0.169 ± 0.0471
20,AGTATCGA,0.418 ± 0.0178
21,CCGTATTA,0.322 ± 0.00404
22,CCGGCATC,0.201 ± 0.0414
23,GGATGAGA,0.212 ± 0.0038
24,AACGGATT,0.204 ± 0.0564
25,GGATAACC,0.297 ± 0.00525

row,Sequence,binding signal [E-score]
1,GCATATAA,0.175 ± 0.0587
2,TCTCACCA,0.259 ± 0.00728
3,CCCTTCTC,0.274 ± 0.0318
4,ATCGGTGG,0.189 ± 0.0514
5,AATGATCG,0.152 ± 0.117
6,ATCCCTCG,0.337 ± 0.0323
7,ATCTTCCC,0.174 ± 0.0102
8,ACACCGCT,0.224 ± 0.00469
9,ACGATAGC,0.217 ± 0.0418
10,AGACGGTA,0.196 ± 0.0243
11,ACGTATCG,0.413 ± 0.0215
12,CTTGTATA,0.213 ± 0.0563
13,GGAGATCA,0.386 ± 0.0139
14,AGTAGATC,0.321 ± 0.0238
15,ACACCATC,0.312 ± 0.0186
16,GCGATACA,0.3759 ± 0.00354
17,TAGCGATA,0.3796 ± 0.0024
18,CAAGGGGA,0.165 ± 0.0484
19,CTGCTATC,0.292 ± 0.00957
20,AGGATTAA,0.243 ± 0.0865
21,CGATCCCC,0.437 ± 0.041
22,GGTGTAAA,0.198 ± 0.028
23,GCCTAATA,0.167 ± 0.0373
24,AGAGATCA,0.302 ± 0.0481
25,GGATTACA,0.18 ± 0.0206

row,Sequence,binding signal [E-score]
1,ATAGCCCC,0.181 ± 0.0335
2,AGATCTCG,0.214 ± 0.0497
3,CATGAAAG,0.157 ± 0.0184
4,AGGGGTAC,0.178 ± 0.0933
5,TATACCAA,0.347 ± 0.016
6,GATTATGA,0.205 ± 0.0352
7,CTGGTCTA,0.201 ± 0.0694
8,AATACATC,0.204 ± 0.0447
9,ATACCGTG,0.384 ± 0.0192
10,GTATACGA,0.308 ± 0.0266
11,AGAATACT,0.208 ± 0.057
12,ACTAATAC,0.225 ± 0.029
13,CGATACGA,0.39752 ± 0.00029
14,GGATCGTA,0.383 ± 0.00451
15,CTCGTGTA,0.158 ± 0.00844
16,ATATATAA,0.298 ± 0.0548
17,AACCTATA,0.205 ± 0.0654
18,ATCGGTTC,0.248 ± 0.0232
19,AATACATA,0.242 ± 0.0372
20,AGATATTC,0.219 ± 0.06
21,ACACCCGA,0.294 ± 0.0236
22,CATCCGTA,0.168 ± 0.00426
23,GATATGGA,0.423 ± 0.00533
24,CCTATAGA,0.157 ± 0.037
25,ATCGAGCG,0.156 ± 0.0113

row,Sequence,binding signal [E-score]
1,AATATCAG,0.225 ± 0.129
2,ATACCAGC,0.3035 ± 0.00134
3,ATCATATA,0.271 ± 0.0327
4,ACATATAT,0.252 ± 0.0998
5,ATATAATA,0.322 ± 0.053
6,GTATTACA,0.227 ± 0.0055
7,ATATGAGC,0.208 ± 0.0956
8,AGAGATAG,0.153 ± 0.0279
9,ATAGCCAT,0.218 ± 0.0172
10,TAGATCCA,0.227 ± 0.0321
11,CTTGGATA,0.236 ± 0.024
12,ATCCTCGG,0.23 ± 0.0328
13,AGTTGGTG,0.191 ± 0.00358
14,GGTGTTTA,0.203 ± 0.0284
15,AGCGATCG,0.211 ± 0.0392
16,ATATGTAG,0.151 ± 0.0301
17,CATCTATA,0.251 ± 0.034
18,AATATCCG,0.317 ± 0.0622
19,CGATCAGA,0.192 ± 0.0121
20,AACGGTGT,0.253 ± 0.00261
21,TGATCACA,0.254 ± 0.0125
22,CCTGATAC,0.4721 ± 0.0017
23,ATCGTGAG,0.26 ± 0.00974
24,AATCTGAT,0.289 ± 0.0333
25,ATCAGCTG,0.154 ± 0.0485

row,Sequence,binding signal [E-score]
1,CAGATCGC,0.284 ± 0.0237
2,CCAGTATC,0.407 ± 0.0315
3,GGCGGGGA,0.174 ± 0.14
4,GGATGGTA,0.214 ± 0.0386
5,TCGTCTCA,0.22 ± 0.0818
6,ATGATATC,0.476 ± 0.0196
7,TGACACCA,0.466 ± 0.0154
8,ATCGTCTG,0.162 ± 0.0451
9,ATATCCTC,0.426 ± 0.02
10,CAGCGATC,0.265 ± 0.0201
11,CACATATC,0.404 ± 0.0155
12,GGAACACC,0.187 ± 0.018
13,TAGGATAA,0.21 ± 0.0705
14,GATCATTA,0.348 ± 0.0458
15,AAGCGTAT,0.231 ± 0.0511
16,ACTGATAT,0.442 ± 0.0273
17,ATCAAAAA,0.153 ± 0.0897
18,ACTCGGGG,0.212 ± 0.0491
19,GCTATCAC,0.357 ± 0.0605
20,CGATATTC,0.317 ± 0.0233
21,GGGGCGGA,0.159 ± 0.113
22,ATACTGTG,0.226 ± 0.0353
